According to PubChem BioAssay (Tox21):
Records with an inconclusive call do not appear. Where a call stands in place of a potency, no number is given. A structure can be active in one record and inactive in another. Active and inactive are the calls of the source. The call rests on the fitted dose curve; in most records, active means well fitted cell-killing curve with a large enough effect in the repeat runs; inconclusive means weak or mixed curves, or effect the other way; inactive means flat fitted curve, though single readings scatter.

experiment: qHTS assay to identify small molecule agonists of the TGF-beta/Smad signaling pathway - cell viability counter screen (AID 1346829); conditions: SBE-bla HEK293T viability, CellTiter-Glo luminescence, 5 h; series mostly up to 76.8 µM; activity change, negative = cytotoxicity: at the top concentration; further: nearly all actives have a fitted effect of over 45% in size; on activity change, negative = cytotoxicity: top concentration of the series differs between compounds
From the text: National Center for Advancing Translational Sciences [NCATS]
NIH Chemical Genomics Center [NCGC]
U.S. Environmental Protection Agency [EPA]
National Institutes of Environmental Health Sciences [NIEHS]
National Toxicology Program [NTP]
U.S. Food and Drug Administration [FDA]
Transforming growth factor beta (TGF-beta) superfamily consists of a large number of structurally related dimeric proteins that act as hormones or local mediators in regulating a wide range of biological functions. This superfamily includes TGF-betas themselves, the bone morphogenetic proteins (BMPs) and the activins. These ligands induce oligomerization of serine/threonine receptor kinases and phosphorylate the cytoplasmic signaling molecules of Smad protein family. CellSensor SBE-bla HEK 293T cell line (Life Technologies, Carlsbad, CA), responsive to TGF-beta was used to screen Tox21 10K compound library for identification of agonists/antagonists of the Smad signaling pathway. This cell line contains a beta-lactamase reporter gene under control of the Smad binding element (SBE) stably integrated into HEK 293T cells. Also cytotoxicity of the compounds was tested in parallel by measuring the cell viability using CellTiter-Glo assay system in the same wells.
Tox21 Assay Protocol Summary:
SBE-bla HEK 293T cells were dispensed at 4,000/well in 6 uL of assay medium into black wall/clear-bottom 1536-well plates using a Multidrop Combi (ThermoFisher Scientific, Waltham, MA) dispenser. After the assay plates were incubated at 37 C and 5% CO2 for an overnight, 23 nL of compounds dissolved in DMSO, positive controls or DMSO only was transferred to the assay plate by a Pintool station (Kalypsys, San Diego, CA). The assay plates were incubated at 37 C and 5% CO2 for 5 hr. One uL of LiveBLAzer B/G FRET substrate (Life Technologies) was added using a Flying Reagent Dispenser (FRD, Aurora Discovery, San Diego, CA) and the plates were incubated at room temperature for 2 hr. Fluorescence intensity (405 nm excitation, 460 nm and 530 nm emissions) was measured using an Envision plate reader (PerkinElmer, Shelton, CT). For cytotoxicity read, 4 uL of CellTiter-Glo reagent (Promega Corporation, Madison, WI) was added to each well of the assay plates using FRD. After 30min incubation at room temperature, the luminescence intensity was measured using ViewLux plate reader (PerkinElmer).
Potency means the concentration at half of the fitted maximal effect.

Structure (SMILES)	Potency	activity change, negative = cytotoxicity
CCCCCCCCOC(=O)c1ccccc1C(=O)OCCCCCCCC	inactive	–
Nc1ccc(Cl)cc1N	inactive	–
COP(=S)(OC)Oc1ccc([N+](=O)[O-])cc1	inactive	–
ClC1C(Cl)C(Cl)C(Cl)C(Cl)C1Cl (stereo not given)	inactive	–
CC(C)c1ccc(CO)cc1	inactive	–
CC(O)CCO (stereo not given)	inactive	–
CN(C)c1ccc(C(=O)c2ccc(N(C)C)cc2)cc1	inactive	–
O=[N+]([O-])c1cccc2ccccc12	inactive	–
COP(=O)(OC)OC	inactive	–
CCOC(=S)S	inactive	–
COP(=S)(OC)Oc1cc(Cl)c(Cl)cc1Cl	inactive	–
CC(C)N(C(=O)SCC(Cl)=C(Cl)Cl)C(C)C	inactive	–
Nc1ccc(-c2ccccc2)cc1	inactive	–
CCCCN(CC)c1c([N+](=O)[O-])cc(C(F)(F)F)cc1[N+](=O)[O-]	inactive	–
CC1(C)C(C=C(Cl)Cl)C1C(=O)OC(C#N)c1cccc(Oc2ccccc2)c1 (stereo not given)	inactive	–
c1ccc(NNc2ccccc2)cc1	inactive	–
NNC(=S)NN	inactive	–
Nc1ccc(-c2ccc(N)c(N)c2)cc1N	inactive	–
Cc1ccc(OP(=O)(Oc2ccc(C)cc2)Oc2ccc(C)cc2)cc1	–	0.404% (inactive)
c1cc(OCC2CO2)ccc1Cc1ccc(OCC2CO2)cc1 (stereo not given)	inactive	–

Structure (SMILES)	Potency	activity change, negative = cytotoxicity
Cc1c(COC(=O)[C@@H]2[C@H](/C=C(\Cl)C(F)(F)F)C2(C)C)cccc1-c1ccccc1	–	-16% (inactive)
CC(C)=CC1C(C(=O)OCc2coc(Cc3ccccc3)c2)C1(C)C (stereo not given)	inactive	–
Oc1cc(Cl)ccc1Oc1ccc(Cl)cc1Cl	39.8 µM (active) and inactive	–
O=P(O)(O)CCCl	inactive	–
O=S(=O)(Oc1ccc(Cl)cc1)c1ccc(Cl)cc1	inactive	–
Clc1nc(Cl)nc(Cl)n1	inactive	–
CCOCN(C(=O)CCl)c1c(C)cccc1CC	inactive	–
Cc1cccc(N)c1N	inactive	–
C=CCN(CC=C)C(=O)C(Cl)Cl	inactive	–
CCN(CC)C(=O)SCc1ccc(Cl)cc1	inactive	–
C=C(C)[C@H]1Cc2c(ccc3c2O[C@@H]2COc4cc(OC)c(OC)cc4[C@@H]2C3=O)O1	inactive	–
C=C(C)C(=O)OCC1CO1 (stereo not given)	inactive	–
Nc1cccnc1	inactive	–
C=CCc1ccc2c(c1)OCO2	inactive	–
S=C1NCCN1	inactive	–
CC(C)(c1cc(Cl)c(O)c(Cl)c1)c1cc(Cl)c(O)c(Cl)c1	inactive	–
CCN(CC)C(=O)/C(Cl)=C(\C)OP(=O)(OC)OC	inactive	–
CNC(=O)N(C)c1nnc(C(C)(C)C)s1	inactive	–
O=[N+]([O-])c1c(Cl)c(Cl)c(Cl)c(Cl)c1Cl	inactive	–
CCCCCCCCC(=O)NCc1ccc(O)c(OC)c1	inactive	–
